Inconclusive results are not listed. Entries that show only a call come without a potency. Activity calls are given as the source filed them. Calls follow the shape of the full dose curve.
Molecular target: Acetylcholinesterase (Homo sapiens) (UniProt P22303)
Assay: Acetylcholinesterase (AChE) small molecule antagonists: colormetric cell-based qHTS assay (AID 1347395); also: nearly all actives have a fitted effect of over 30% in size; also: potency is read from the fitted curve at half-maximal effect
Details: SH-SY5Y cells AChE activity, colorimetric (Ellman); series mostly up to 115 µM
Outline: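 SH-SY5Y cells; cpd 30 min 37 C; + DTNB/acetylthiocholine, 90 min 37 C; colorimetric thiocholine read; qHTS.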

Sequence of Acetylcholinesterase (Homo sapiens) (P22303 whole entry, looked up): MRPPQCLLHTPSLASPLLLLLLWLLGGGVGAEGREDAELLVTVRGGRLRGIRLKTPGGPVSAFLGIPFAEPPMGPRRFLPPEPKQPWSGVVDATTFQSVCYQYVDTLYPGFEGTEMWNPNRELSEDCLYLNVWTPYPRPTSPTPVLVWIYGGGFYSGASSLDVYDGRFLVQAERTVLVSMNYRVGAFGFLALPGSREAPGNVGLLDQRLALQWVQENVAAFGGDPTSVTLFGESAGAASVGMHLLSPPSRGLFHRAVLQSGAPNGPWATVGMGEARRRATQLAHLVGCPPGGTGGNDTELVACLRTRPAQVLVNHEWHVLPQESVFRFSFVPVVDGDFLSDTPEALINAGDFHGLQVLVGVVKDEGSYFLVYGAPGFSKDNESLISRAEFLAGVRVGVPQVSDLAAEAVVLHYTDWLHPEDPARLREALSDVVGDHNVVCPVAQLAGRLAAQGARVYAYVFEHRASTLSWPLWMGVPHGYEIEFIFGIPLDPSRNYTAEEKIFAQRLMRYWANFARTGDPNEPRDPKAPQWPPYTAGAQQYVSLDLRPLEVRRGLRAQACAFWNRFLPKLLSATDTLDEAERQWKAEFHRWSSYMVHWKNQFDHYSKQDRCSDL

Structure (SMILES)	Potency
Cc1noc(NS(=O)(=O)c2ccc(N)cc2)c1C	inactive
CC(C)OC(=O)COc1ccc(Cl)cc1Cl	inactive
CC1(C)CC(O)CC(C)(C)N1	inactive
O=C(O)c1ccccc1NCCc1ccccc1	inactive
Cc1cc(NS(=O)(=O)c2ccc(N)cc2)nc(C)n1	inactive
CC1CCC(C(C)C)C(O)C1 (stereo not given)	inactive
CCCCN(CCCC)C(=S)SSC(=S)N(CCCC)CCCC	inactive
COC(=O)CCC(=O)OC	inactive
CN(C)CCCNCCC#N	inactive
CC(=O)[C@H]1CC[C@H]2[C@@H]3C[C@H](C)C4=CC(=O)CC[C@]4(C)[C@H]3[C@@H](O)C[C@]12C	inactive
Nc1ccc(N=Nc2ccc(N)cc2)cc1	inactive
COc1ccc(S(=O)(=O)N2C(=O)[C@@](c3ccccc3OC)(N3C[C@H](O)C[C@H]3C(=O)N(C)C)c3cc(Cl)ccc32)c(OC)c1	inactive
O=C(O)Cc1ccc2c(c1)C(=O)c1ccccc1CO2	inactive
CC(C)=CC1CC(C)CCO1 (stereo not given)	inactive
CC(C)(C)C1=CC(=O)C(C(C)(C)C)=CC1=O	inactive
Nc1ccc(Nc2ccccc2)cc1	inactive
NC(CSCC(=O)O)C(=O)O (stereo not given)	inactive
O=C[O][Al]([O]C=O)[O]C=O	inactive
O=C(O)c1cc(C(=O)O)cc(S(=O)(=O)O)c1	inactive
CCCCOCCOCCOCCO	inactive

Structure (SMILES)	Potency
CC(C=O)Cc1ccc(C(C)C)cc1 (stereo not given)	inactive
COC(=O)[C@H]1[C@H]2C[C@@H]3c4[nH]c5cc(OC)ccc5c4CCN3C[C@H]2C[C@@H](OC(=O)c2cc(OC)c(OC)c(OC)c2)[C@@H]1OC	inactive
CC(C)(C)CC(C)(C)c1ccc(O)c(Cc2ccc(Cl)cc2Cl)c1	inactive
C=C1c2cccc(O)c2C(O)=C2C(=O)[C@]3(O)C(O)=C(C(N)=O)C(=O)[C@@H](N(C)C)[C@@H]3[C@@H](O)[C@H]12	inactive
CCCCCCCOC(=O)c1ccc(O)cc1	inactive
O=C(Nc1ccccc1)c1cc(Cl)ccc1O	inactive
O=C(O)COC(=O)Cc1ccccc1Nc1c(Cl)cccc1Cl	inactive
C=C(C)C(=O)OC(C)C	inactive
NC(=O)c1cccnc1	inactive
O=C(O)c1cc(Cl)cc(Cl)c1	inactive
CCCCCC(=O)OCCc1ccccc1	inactive
CO/N=C(/C(=O)N[C@@H]1C(=O)N2C(C(=O)[O-])=C(C[n+]3ccn4ncccc43)CS[C@H]12)c1nsc(N)n1	inactive
CCCn1cnc2c1c(=O)n(CCCCC(C)=O)c(=O)n2C	inactive
OC1OCCOC1O (stereo not given)	inactive
CCCC(=O)O[C@]1(C(=O)CC)CC[C@H]2[C@@H]3CCC4=CC(=O)CC[C@]4(C)[C@H]3[C@@H](O)C[C@@]21C	inactive
CC[C@H]1OC(=O)[C@H](C)[C@@H](O[C@H]2C[C@@](C)(OC)[C@@H](O)[C@H](C)O2)[C@H](C)[C@@H](O[C@@H]2O[C@H](C)C[C@H](N(C)C)[C@H]2O)[C@](C)(O)C[C@@H](C)C(=O)[C@H](C)[C@@H](O)[C@]1(C)O	inactive
Clc1cccc(C(c2ccc3nc[nH]c3c2)n2ccnc2)c1 (stereo not given)	inactive
CCCCCCCCCCCCCCCCCCO	inactive
NC(=O)Cn1c(=O)cc(CCN2CCN(c3nccc4sccc34)CC2)c2ccc(F)cc21	35.6 µM (active)
CCCC(=O)C(C)=O	inactive

Molecular target: Acetylcholinesterase (Homo sapiens) (UniProt P22303)
Assay: Acetylcholinesterase (AChE) small molecule antagonists: enzyme-based qHTS assay (AID 1347397); also: nearly all actives have a fitted effect of over 55% in size
Details: Potency: AChE enzyme activity inhibition; outcome: AChE enzyme activity inhibition; series mostly up to 115 µM
Outline: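 Enzyme inhibition was scored from DTNB-detected thiocholine formed by recombinant human AChE acting on acetylthiocholine. The 30 min compound preincubation and 10 min substrate reaction were both run at room temperature, with DMSO as vehicle control.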

Structure (SMILES)	Potency
Cc1noc(NS(=O)(=O)c2ccc(N)cc2)c1C	inactive
CC(C)OC(=O)COc1ccc(Cl)cc1Cl	inactive
CC1(C)CC(O)CC(C)(C)N1	inactive
O=C(O)c1ccccc1NCCc1ccccc1	inactive
Cc1cc(NS(=O)(=O)c2ccc(N)cc2)nc(C)n1	inactive
CC1CCC(C(C)C)C(O)C1 (stereo not given)	inactive
CCCCN(CCCC)C(=S)SSC(=S)N(CCCC)CCCC	inactive
COC(=O)CCC(=O)OC	inactive
CN(C)CCCNCCC#N	inactive
CC(=O)[C@H]1CC[C@H]2[C@@H]3C[C@H](C)C4=CC(=O)CC[C@]4(C)[C@H]3[C@@H](O)C[C@]12C	inactive
Nc1ccc(N=Nc2ccc(N)cc2)cc1	inactive
COc1ccc(S(=O)(=O)N2C(=O)[C@@](c3ccccc3OC)(N3C[C@H](O)C[C@H]3C(=O)N(C)C)c3cc(Cl)ccc32)c(OC)c1	inactive
O=C(O)Cc1ccc2c(c1)C(=O)c1ccccc1CO2	inactive
CC(C)=CC1CC(C)CCO1 (stereo not given)	inactive
CC(C)(C)C1=CC(=O)C(C(C)(C)C)=CC1=O	inactive
Nc1ccc(Nc2ccccc2)cc1	inactive
NC(CSCC(=O)O)C(=O)O (stereo not given)	inactive
O=C[O][Al]([O]C=O)[O]C=O	inactive
O=C(O)c1cc(C(=O)O)cc(S(=O)(=O)O)c1	inactive
CCCCOCCOCCOCCO	inactive

Structure (SMILES)	Potency
CC(C=O)Cc1ccc(C(C)C)cc1 (stereo not given)	inactive
COC(=O)[C@H]1[C@H]2C[C@@H]3c4[nH]c5cc(OC)ccc5c4CCN3C[C@H]2C[C@@H](OC(=O)c2cc(OC)c(OC)c(OC)c2)[C@@H]1OC	inactive
CC(C)(C)CC(C)(C)c1ccc(O)c(Cc2ccc(Cl)cc2Cl)c1	inactive
C=C1c2cccc(O)c2C(O)=C2C(=O)[C@]3(O)C(O)=C(C(N)=O)C(=O)[C@@H](N(C)C)[C@@H]3[C@@H](O)[C@H]12	inactive
CCCCCCCOC(=O)c1ccc(O)cc1	inactive
O=C(Nc1ccccc1)c1cc(Cl)ccc1O	inactive
O=C(O)COC(=O)Cc1ccccc1Nc1c(Cl)cccc1Cl	inactive
C=C(C)C(=O)OC(C)C	inactive
NC(=O)c1cccnc1	inactive
O=C(O)c1cc(Cl)cc(Cl)c1	inactive
CCCCCC(=O)OCCc1ccccc1	inactive
CO/N=C(/C(=O)N[C@@H]1C(=O)N2C(C(=O)[O-])=C(C[n+]3ccn4ncccc43)CS[C@H]12)c1nsc(N)n1	inactive
CCCn1cnc2c1c(=O)n(CCCCC(C)=O)c(=O)n2C	inactive
OC1OCCOC1O (stereo not given)	inactive
CCCC(=O)O[C@]1(C(=O)CC)CC[C@H]2[C@@H]3CCC4=CC(=O)CC[C@]4(C)[C@H]3[C@@H](O)C[C@@]21C	inactive
CC[C@H]1OC(=O)[C@H](C)[C@@H](O[C@H]2C[C@@](C)(OC)[C@@H](O)[C@H](C)O2)[C@H](C)[C@@H](O[C@@H]2O[C@H](C)C[C@H](N(C)C)[C@H]2O)[C@](C)(O)C[C@@H](C)C(=O)[C@H](C)[C@@H](O)[C@]1(C)O	inactive
Clc1cccc(C(c2ccc3nc[nH]c3c2)n2ccnc2)c1 (stereo not given)	inactive
CCCCCCCCCCCCCCCCCCO	inactive
NC(=O)Cn1c(=O)cc(CCN2CCN(c3nccc4sccc34)CC2)c2ccc(F)cc21	inactive
CCCC(=O)C(C)=O	inactive
